We go through 13 compounds from PubChem BioAssay (NCI).

Test systems include SR leukemia; RPMI-8226 leukemia; OVCAR-8 ovarian; OVCAR-5 ovarian; OVCAR-4 ovarian; SK-OV-3 ovarian; IGROV1 ovarian; OVCAR-3 ovarian; HS 578T breast; NCI/ADR-RES ovarian.
Common to all, as to assay: NCI-60 one-dose screen, 48 h (100 = growth as untreated, 0 = no growth, -100 = all killed)
What all share (conditions): 10 µM unless noted

The structures appear in SMILES notation. The panel holds about 83,000 compounds, 20% with a hit somewhere; the sample as a whole holds those more often.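 Negative percent growth values reflect cell death: -40 means 40% of the cells present at the start died, and -100 means all died.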 Unmarked numbers belong to inactive results. The source made the active and inactive calls. How the source made its calls: active means growth percent below 10; inactive means the rest.

As to `Cc1c(-c2nc3ccc(F)cc3c(=O)[nH]2)c2ccccc2n1C`, the growth in the assay with SR leukemia is 11.3%; in the assay with RPMI-8226 leukemia, 40.9%; with OVCAR-8 ovarian, 46.9%; in the assay with OVCAR-5 ovarian, 79.4%; in the assay on OVCAR-4 ovarian, 59.4%; in the assay with SK-OV-3 ovarian, 43.2%. For the same compound, the growth in the assay on IGROV1 ovarian was 38.9%; in the assay on OVCAR-3 ovarian, 10.3%; in the assay with HS 578T breast it was 3.2% (active); in the assay with NCI/ADR-RES ovarian, 21.9%.
On to `C#Cc1cccc(Nc2ncnc3ccc(-c4cnc(N)nc4)cc23)c1`, for which the growth with SR leukemia was 40.6%; in the assay on RPMI-8226 leukemia, 22.8%; with OVCAR-8 ovarian, 49.6%; with OVCAR-5 ovarian, 23.1%; in the assay on OVCAR-4 ovarian, 46.1%; with SK-OV-3 ovarian it was -2.3% (active). Also, the growth with IGROV1 ovarian was -26.3% (active); in the assay on OVCAR-3 ovarian, 24.1%; in the assay with HS 578T breast, -7.24% (active); with NCI/ADR-RES ovarian, 49.8%.
For `c1ccc(C2=NN[C@H](c3cn(-c4ccccc4)nc3-c3ccccc3)C2)cc1`, the growth in the assay with SR leukemia was 90.9%; with RPMI-8226 leukemia, 86.7%; in the assay on OVCAR-8 ovarian, 35.6%; in the assay on OVCAR-5 ovarian, 83.6%; in the assay with OVCAR-4 ovarian it was 14.8%; in the assay with SK-OV-3 ovarian, -1.38% (active). Further, the growth with IGROV1 ovarian is 62.1%; in the assay with OVCAR-3 ovarian it was 2.11% (active); in the assay on HS 578T breast, -7.83% (active); in the assay with NCI/ADR-RES ovarian, 48.9%.
On to `COc1cc(CNS(=O)(=O)c2ccc(C)cc2)ccc1OCc1cn(-c2ccc(Br)cc2)nn1`, for which the growth is 100% with SR leukemia; 87.2% in the assay on RPMI-8226 leukemia; 102% in the assay with OVCAR-8 ovarian; 108% in the assay with OVCAR-5 ovarian; 97.3% in the assay on OVCAR-4 ovarian; 75.3% in the assay on SK-OV-3 ovarian. In addition, the growth in the assay with IGROV1 ovarian was 103%; in the assay with OVCAR-3 ovarian it was 112%; with HS 578T breast it was 95.6%; with NCI/ADR-RES ovarian, 104%.
In the case of `CCCCC(=O)c1ccco1`, the growth in the assay on SR leukemia is 98.2%; in the assay on RPMI-8226 leukemia, 85.1%; with OVCAR-8 ovarian, 98.9%; with OVCAR-5 ovarian, 84.7%; in the assay with OVCAR-4 ovarian, 97.3%; with SK-OV-3 ovarian, 89.1%. Besides, the growth in the assay with IGROV1 ovarian was 91.1%; with OVCAR-3 ovarian it was 104%; with HS 578T breast it was 95.2%; with NCI/ADR-RES ovarian, 93.3%.
For the compound `CN1C(=O)N(C)C2Nn3c(s/c(=C\c4ccc(C(F)(F)F)cc4)c3=O)=NC21` (stereo not given), the growth with SR leukemia is 96.9%; with RPMI-8226 leukemia, 106%; in the assay with OVCAR-8 ovarian it was 108%; in the assay on OVCAR-5 ovarian, 103%; with OVCAR-4 ovarian, 102%; in the assay on SK-OV-3 ovarian, 111%. The growth in the assay on IGROV1 ovarian was 101%; with OVCAR-3 ovarian it was 106%; in the assay with HS 578T breast it was 105%; in the assay with NCI/ADR-RES ovarian, 99.8%.
For the compound `Cc1ccc(Cl)cc1Nc1nc(C(F)(F)F)ccc1C(=O)N/N=C/c1cccnc1`, the growth was -5.74% (active) in the assay on SR leukemia; 21% with RPMI-8226 leukemia; 25.1% in the assay with OVCAR-8 ovarian; 37.9% in the assay with OVCAR-5 ovarian; 8.59% (active) in the assay on OVCAR-4 ovarian; -15.3% (active) in the assay with SK-OV-3 ovarian. Besides, the growth in the assay on IGROV1 ovarian was 8.35% (active); in the assay with OVCAR-3 ovarian it was 33.9%; in the assay on HS 578T breast, 39.9%; in the assay with NCI/ADR-RES ovarian, 13.9%.
As for `CN1CCN(C(=O)OCc2ccc3c(Cl)cc(Cl)c(O)c3n2)CC1`, the growth in the assay on SR leukemia is 14%; in the assay with RPMI-8226 leukemia, 42%; in the assay on OVCAR-8 ovarian, 45.1%; in the assay with OVCAR-5 ovarian, 106%; with OVCAR-4 ovarian it was 46.8%; in the assay on SK-OV-3 ovarian, 88.7%. The growth is 56.6% in the assay with IGROV1 ovarian, 50.9% in the assay on OVCAR-3 ovarian, 80.2% with HS 578T breast and 15% in the assay with NCI/ADR-RES ovarian.
In the case of `OCCOCCN(Cc1ccccn1)Cc1cc(I)cc(I)c1O`, the growth with SR leukemia is 87.8%; in the assay on RPMI-8226 leukemia it was 96.9%; in the assay with OVCAR-8 ovarian, 85.7%; with OVCAR-5 ovarian it was 92.5%; in the assay with OVCAR-4 ovarian it was 93.9%; in the assay on SK-OV-3 ovarian, 107%. In addition, the growth was 77.9% with IGROV1 ovarian, 90.2% with OVCAR-3 ovarian, 109% with HS 578T breast and 6.52% (active) with NCI/ADR-RES ovarian.
As to `Cc1ccc(S(=O)(=O)N2CCCC2CO)cc1` (stereo not given), the growth with SR leukemia is 112%; in the assay on RPMI-8226 leukemia, 62.6%; with OVCAR-8 ovarian, 103%; in the assay on OVCAR-5 ovarian, 85.7%; in the assay with OVCAR-4 ovarian, 93.5%; with SK-OV-3 ovarian, 102%. In addition, the growth with IGROV1 ovarian is 90.6%; with OVCAR-3 ovarian, 104%; in the assay with HS 578T breast, 79.5%; with NCI/ADR-RES ovarian, 56.7%.
With `CCNc1cc(-c2cccc(OC(F)(F)F)c2)nc2ccc(N3CCCC3)cc12`, the growth in the assay on SR leukemia is 6.47% (active); in the assay with RPMI-8226 leukemia, -2.09% (active); with OVCAR-8 ovarian, 5.54% (active); in the assay on OVCAR-5 ovarian it was 27.9%; in the assay on OVCAR-4 ovarian, 14.5%; in the assay on SK-OV-3 ovarian, 17.7%. Besides, the growth in the assay on IGROV1 ovarian was 27.1%; in the assay with OVCAR-3 ovarian it was -18% (active); in the assay on HS 578T breast, 70.5%; in the assay on NCI/ADR-RES ovarian it was 0.328% (active).
Take `CS(=O)(=O)Nc1cc(-c2ccc3ncnc(Nc4c(Cl)ccc5c4OCO5)c3c2)cnc1Cl`: the growth with SR leukemia is -8.28% (active); in the assay with RPMI-8226 leukemia, -19.7% (active); in the assay with OVCAR-8 ovarian, 8.87% (active); in the assay on OVCAR-5 ovarian, -28.6% (active); in the assay on OVCAR-4 ovarian, 8.29% (active); in the assay with SK-OV-3 ovarian, -10.2% (active). Besides, the growth is -53.5% (active) with IGROV1 ovarian, -64.5% (active) in the assay with OVCAR-3 ovarian, -16.2% (active) in the assay with HS 578T breast and 3.66% (active) in the assay on NCI/ADR-RES ovarian.
Regarding `O=C(NCCCN1CCOCC1)c1cccc(N2C(=O)/C(=C/c3ccc(F)cc3)SC2=S)c1`, the growth with SR leukemia was 98.9%; in the assay on RPMI-8226 leukemia, 102%; in the assay with OVCAR-8 ovarian, 100%; with OVCAR-5 ovarian, 104%; in the assay on OVCAR-4 ovarian, 93.8%; with SK-OV-3 ovarian, 108%. Moreover, the growth is 90.7% with IGROV1 ovarian, 99.5% with OVCAR-3 ovarian, 82.2% in the assay with HS 578T breast and 98.5% in the assay on NCI/ADR-RES ovarian.
